Each structure is given as a SMILES string. Compounds without any hit were thinned out: in the full panel of roughly 83,000, 20% have a hit.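 Testing used 96-well plates and a 48-hour single-concentration exposure. Example: -40 means 40% of the starting cells died.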 A number with no mark means an inactive call. Activity calls are given as the source filed them. Rule for the calls: active = growth percent below 10; inactive = the rest.

This passage reports growth results from PubChem BioAssay (NCI).

Holding throughout (experiment): NCI-60 one-dose screen, 48 h (100 = growth as untreated, 0 = no growth, -100 = all killed)
For experiment [1], the system named is SK-MEL-2 melanoma. Particulars: 10 µM unless noted.
The subject of experiment [2] is EKVX NSCLC. Particulars: 10 µM unless noted.
In experiment [3] the test system is SN12C renal. Particulars: 10 µM unless noted.
Experiment [4] deals with UO-31 renal. The note with it: 10 µM unless noted.
Experiment [5] relates to TK-10 renal. Particulars: 10 µM unless noted.
The subject of experiment [6] is ACHN renal. Particulars: 10 µM unless noted.
Experiment [7] has as its system CAKI-1 renal. The note with it: 10 µM unless noted.
Experiment [8] concerns MOLT-4 leukemia. Particulars: 10 µM unless noted.
Experiment [9] has as its system SR leukemia. The note with it: 10 µM unless noted.
In experiment [10] the test system is RPMI-8226 leukemia. The note with it: 10 µM unless noted.
For experiment [11], the system named is OVCAR-8 ovarian. Particulars: 10 µM unless noted.
Experiment [12] concerns OVCAR-5 ovarian. The note with it: 10 µM unless noted.
For experiment [13], the system named is SK-OV-3 ovarian. Particulars: 10 µM unless noted.
Experiment [14] has as its system IGROV1 ovarian. The note with it: 10 µM unless noted.
Experiment [15] has as its system OVCAR-3 ovarian. Particulars: 10 µM unless noted.
Experiment [16] has as its system HS 578T breast. Particulars: 10 µM unless noted.
Experiment [17] relates to NCI/ADR-RES ovarian. Particulars: 10 µM unless noted.
Experiment [18] deals with A498 renal. The note with it: 10 µM unless noted.
Experiment [19] deals with OVCAR-4 ovarian. Particulars: 10 µM.
The test system of experiment [20] is CCRF-CEM leukemia. The note with it: 10 µM unless noted.

Regarding `COCCCNc1nc(NC(=O)c2cc(OC)cc(OC)c2)cc(-c2cccnc2)n1`, the growth in experiment [1] was 78.8%; in experiment [2] it was 105%; in experiment [3], 95.3%; in experiment [4], 56.7%; in experiment [5], 86.7%; in [6], 98.2%. Further, the growth in [7] is 99.4%; in experiment [8] it was 83.5%; in experiment [9] it was 80.6%; in experiment [10], 69.3%; in experiment [11] it was 79.3%; in experiment [12] it was 95.7%. The growth in experiment [13] is 105%; in experiment [14], 102%; in experiment [15], 113%; in experiment [16] it was 95.3%; in experiment [17] it was 83.5%.
In the case of `COc1ccc(/C=C2\N=C(Nc3ccccc3)N(NC(=O)c3ccccn3)C2=O)cc1`, the growth is 102% in experiment [1]; 91.5% in experiment [2]; 94.7% in experiment [3]; 72.3% in [4]; 127% in [5]; 99.4% in [6]. Further, the growth in experiment [18] is 81.5%; in experiment [8], 76.7%; in experiment [9], 95.2%; in [10] it was 88.2%; in experiment [11], 100%; in [12] it was 122%. In addition, the growth was 90% in [19]; 95.7% in [14]; 105% in experiment [15]; 95.3% in experiment [16]; 97% in [17].
With `C#C[C@]1(O)CC[C@H]2[C@@H]3CC=C4c5nc(Nc6ccc(OC)cc6OC)sc5CC[C@]4(C)[C@H]3CC[C@@]21C`, the growth was -10.1% (active) in [1]; 24.7% in experiment [2]; 37.6% in experiment [3]; 13.2% in experiment [4]; 51.3% in experiment [5]; 32.6% in [6]. The growth was -56% (active) in [18]; 16.9% in experiment [20]; 4.56% (active) in [8]; 5.67% (active) in experiment [9]; -26.1% (active) in experiment [10]; 59.4% in [11]. In addition, the growth in experiment [12] was 51.7%; in [19], 44.7%; in experiment [14] it was 43.2%; in experiment [15] it was 26.4%; in [16], -12.7% (active).
With `CN(C)c1ccc(N=Nc2ccc3ccccc3c2)cc1`, the growth in experiment [1] is 98.7%; in experiment [2], 83.5%; in [3], 87%; in experiment [4], 57%; in [5], 91.4%; in experiment [6] it was 87.8%. The growth in experiment [18] was 88.5%; in experiment [20], 72%; in experiment [8], 80.8%; in [9], 61.8%; in [10] it was 79.7%; in [11] it was 98.2%. For the same molecule, the growth in experiment [12] is 104%; in experiment [19], 76.7%; in experiment [13] it was 96%; in [14], 77.8%; in [15] it was 88.7%; in experiment [16], 98.4%. In [17], the growth was 98.1%.
As to `N#Cc1c(N2CCOCC2)nc(=S)[nH]c1-c1ccco1`, the growth in experiment [1] is 37.1%; in [2] it was 48.8%; in [3], 77.6%; in experiment [4] it was 66%; in [5], 47.1%; in experiment [6] it was 64.2%. Besides, the growth in experiment [18] was -1.37% (active); in experiment [20] it was 49.6%; in experiment [8], 64.5%; in [9], 17.8%; in experiment [10], 43%; in experiment [11] it was 80.3%. The growth is 69% in [12]; 66.2% in [19]; 55% in experiment [13]; 20.7% in [14]; 64.7% in experiment [15]; 40.2% in [17].
For `Cc1nn(-c2ccccc2)c(N2CCOCC2)c1-c1nc2ccc([N+](=O)[O-])cc2[nH]1`, the growth in experiment [1] was 110%; in experiment [2] it was 106%; in [3], 95.2%; in experiment [4], 81.4%; in [5], 100%; in experiment [6] it was 105%. The growth in experiment [18] was 76.3%; in [20], 92.6%; in experiment [8], 85.7%; in experiment [9], 87.2%; in [10], 97.6%; in experiment [11], 102%. For the same molecule, the growth in experiment [12] was 108%; in experiment [19] it was 98.9%; in [13], 135%; in experiment [14] it was 111%; in [15], 110%; in experiment [17], 105%.
As to `Cn1cc(-c2noc(C(=O)c3cn(C)c4ncccc34)n2)c2ccccc21`, the growth in [1] is 107%; in experiment [2], 60.6%; in experiment [3], 95%; in [4], 75.9%; in experiment [5], 26.5%; in experiment [6], 98.6%. In addition, the growth is 69.9% in [18]; 98.1% in [20]; 95.6% in experiment [8]; 74.9% in experiment [9]; 94.5% in experiment [10]; 102% in experiment [11]. The growth in experiment [12] is 96.1%; in experiment [19], 57.7%; in [14], 80.7%; in [15], 103%; in [16], 88.5%; in experiment [17], 92.3%.
For `COC(=O)c1c(C)[nH]c(/C=C2\N=C(c3ccc[nH]3)C=C2OC)c1C`, the growth in experiment [1] is -72.8% (active); in experiment [2] it was -31.8% (active); in [3] it was 16.9%; in experiment [4], -72.6% (active); in experiment [5], 0.549% (active); in experiment [6], -69.1% (active). Moreover, the growth in experiment [7] is -25% (active); in experiment [20], 15.2%; in experiment [8] it was 1.37% (active); in [9] it was 4.93% (active); in experiment [10], -16.1% (active); in experiment [11], -7.15% (active). Moreover, the growth was 0.695% (active) in experiment [12]; 48.4% in experiment [13]; -8.84% (active) in experiment [14]; -40.6% (active) in experiment [15]; -27.4% (active) in experiment [16]; 13.3% in [17].
